Screens from PubChem BioAssay.
The list is not random: actives were taken first. Their share in the collection is about 1.5%.
PP1 inh – counter-screen for PP5 inhibitors: inhibitors of human PP1-alpha; P62136; purified PP1alpha, OMFP fluorescence; inhibition, % at 6.7 µM; 320,000 tested, 0.9% active; AID 2235;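 active = inhibition above the mean inhibition of all tested compounds plus 3 SD, computed separately for each screening campaign, cut at about 15% in these data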
Target sequence (P62136 whole entry, looked up): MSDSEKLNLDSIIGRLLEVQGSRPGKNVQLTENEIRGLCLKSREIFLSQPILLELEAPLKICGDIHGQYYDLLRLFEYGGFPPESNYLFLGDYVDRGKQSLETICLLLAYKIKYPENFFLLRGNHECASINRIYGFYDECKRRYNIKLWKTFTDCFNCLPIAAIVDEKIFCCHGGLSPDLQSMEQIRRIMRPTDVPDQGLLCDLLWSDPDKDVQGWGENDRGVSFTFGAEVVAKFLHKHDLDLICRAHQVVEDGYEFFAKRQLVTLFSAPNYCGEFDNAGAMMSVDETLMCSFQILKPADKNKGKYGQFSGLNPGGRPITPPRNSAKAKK
PP5 inh – blocks human protein phosphatase 5 activity; P53041; purified PP5c, OMFP substrate fluorescence; inhibition, % at 6.7 µM; 320,000 tested, 0.18% active;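 active = inhibition above the campaign's mean inhibition across all tested compounds plus 3 SD, cut at about 9.5% in these data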;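 also: 0% = DMSO only and 100% = 100 µM cantharidin control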
Dyrk1A ADPGlo – inhibitors of rat Dyrk1A kinase. 310,000 tested, 0.43% active. ADP-Glo luminescence, NFATc1 peptide. inhibition, % at 12.5 µM; in the data active = inhibition above about 50%;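 also: plate controls were vehicle with enzyme for no effect and no enzyme for full effect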
HIF activator – HIF pathway transcriptional activation. U2OS HRE-luciferase reporter, luminescence; normalized: DMSO 0%, desferrioxamine 100%. 300,000 tested, 0.32% active. activation, % at 7.5 µM (by protocol);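 active = mean activation of at least 10% of the iron chelator positive control signal, with at least half of replicates also reaching 10%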
STK33 kinase inh – blocks human STK33 kinase activity. AID 2661. purified STK33, MBP phosphorylation, ADP-Glo luminescence. inhibition, % at 10 µM. Q9BYT3. 320,000 tested, 0.073% active;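 active = inhibition at or above 25%, using the most active replicate where run in duplicate; inactive = inhibition below 25%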
ADP-Glo artifact – interferes with ADP-Glo luciferase readout without Dyrk1A; shares compounds with Dyrk1A ADPGlo; ADP-Glo luciferase artifact assay, no Dyrk1A, luminescence; AC50, µM (series often up to 12 µM), for inactives: at the highest dose activity change, negative = inhibition; 1,300 tested, under 10 active; AID 588348;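 active = fitted half-maximal dose AC50 no more than ten times the top valid tested dose, with luminescence dropping as dose rises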
Starred values were filed as active, the others as inactive; . = no result shown; ! = a repeat was not active.

SMILES | PP1 inh | PP5 inh | Dyrk1A ADPGlo | HIF activator | STK33 kinase inh | ADP-Glo artifact
CN1CCN(CCNC(=O)c2cc3c(=O)n(C)c4ccccc4c3n2C)CC1 | -3 | 4 | 57* | 0 | 3 | 15%
Cc1ccc(C(CNC(=O)c2ccco2)N2CCN(C)CC2)cc1 (stereo not drawn) | -4 | -1 | 7 | 1 | -3 | .
Cn1cc(CNCc2ccc(-n3cccn3)cc2)c(-c2ccccc2F)n1 | 1 | 3 | -1 | 0 | -1 | .
O=C(CN1C(=O)NC2(CCOc3ccccc32)C1=O)c1ccc(F)cc1 (stereo not drawn) | -7 | 0 | -5 | 1 | 0 | .
O=C(Nc1cccnc1)c1scc2c1OCCO2 | 4 | 1 | 52* | -1 | 4 | 10%
Cc1ccc(CN=C2NC(=O)C(CC(=O)NCCc3ccccc3)S2)cc1 (stereo not drawn) | -6 | 1 | -1 | 0 | -1 | .
CCOc1ccc2noc3c2c1C(=O)c1ccccc1-3 | -29 | -24 | 1 | 0 | 1 | .
COc1cccc(-c2sc3ccccc3c2-c2ccc(OCCN3CCCC3)cc2)c1 | . | . | 51* | . | 0 | 9%
O=c1[nH]c(=S)[nH]c2sccc12 | -5 | 1 | 64* | 0 | -2 | 4%
S=c1[nH]nc(-c2ccccc2)n1/N=C/c1cccs1 | 4 | 1 | 23 | 0 | 4 | .
COc1cc(/C=N/N2C(=O)CSC2=S)ccc1O | 8 | -3 | 52* | -1 | 1 | 10%
COC(=O)c1nn(C)c(=O)[nH]c1=O | . | . | -3 | . | . | .
O=C(Cn1cc(COc2ccccc2C(F)(F)F)nn1)c1ccc(O)cc1 | . | . | 51* | . | . | 9%
CC(NC(=O)COC(=O)c1ccc([N+](=O)[O-])s1)c1ccccc1 (stereo not drawn) | -2 | 2 | 56* | 0 | -2 | 8%
COc1cc(/C=C2\SC(N3CCC(C)CC3)=NC2=O)ccc1O | 7 | 2 | 77* | 0 | 21 | 12%
COc1ccc([C@@H]2CC(=O)c3c(O)cc(O[C@@H]4OC(CO[C@@H]5OC(C)[C@H](O)[C@H](O)C5O)[C@@H](O)[C@@H](O)C4O)cc3O2)cc1O (stereo partly drawn) | -1 | 0 | 12 | 0 | 0 | .
N=c1oc2cc(O)ccc2cc1C(=O)Nc1ccc(F)cc1 | 5 | 1 | 53* | 3 | 2 | 9%
O=C(Nc1ccccc1N1CCN(C(=O)c2ccccc2)CC1)c1ccc(Cl)cc1 | 3 | 3 | -11 | -1 | -1 | .
O=c1c(OC2OC(CO)C(O)C(O)C2O)c(-c2ccc(O)c(O)c2)oc2cc(O)cc(O)c12 (stereo not drawn) | -2 | 1 | 75* | 1 | 4 | 9%
COc1cc2c(ccc3cc(OC)c(OC)c(O)c32)cc1O | -1 | 6 | 94* | 1 | 35* | 6%
COC(=O)c1ccc(N(CC(=O)NC2CCCC2)C(=O)c2ccc(C)s2)cc1 | 3 | 2 | -5 | 0 | 0 | .
Clc1cc(Sc2ccc(Br)cc2)nnc1-c1ccccc1 | 0 | 3 | -1 | 0 | 0 | .
COc1ccc2oc(=Nc3cc(F)ccc3F)c(C(N)=O)cc2c1 | 2 | 4 | -1 | 6 | -2 | .
CCc1c(C)nc(SCC(=O)N2CCCCC2CC)[nH]c1=O (stereo not drawn) | -2 | -1 | 11 | -1 | -3 | .
Cc1ccc(S(=O)(=O)N2CCCC(C(=O)NCCc3ccc(S(N)(=O)=O)cc3)C2)cc1 (stereo not drawn) | 2 | 1 | 0 | 1 | 0 | .
SMILES | PP1 inh | PP5 inh | Dyrk1A ADPGlo | HIF activator | STK33 kinase inh | ADP-Glo artifact
Cc1ccc2cc(/C=N/Nc3nc4ccccc4[nH]3)c(Cl)nc2c1 | . | . | 12 | 1 | . | .
CC(=O)Nc1ccc(SCc2ncc(-c3ccccc3)o2)cc1 | -5 | 4 | 64* | 3 | 22 | 6%
CCOC(=O)C1=C(COC(=O)c2ccc3ccccc3c2O)NC(=O)NC1C (stereo not drawn) | 6 | 6 | 16 | . | 8 | .
COc1ccc(CN2CCNC(=O)C2CC(=O)NCC(C)(C)N2CCOCC2)cc1C (stereo not drawn) | -2 | 1 | 3 | 0 | -2 | .
Cc1nc(COc2ccccc2Cl)sc1-c1ccnc(N)n1 | 2 | 4 | 79* | 2 | 7 | 10%
Fc1ccc(NC(=S)Nc2cccc3cnccc23)cc1 | -2 | 0 | 59* | 1 | 7 | 9%
CCCCCCCCCCCCN1[C@@H](CC(=O)OC)c2cc(C(F)(F)F)ccc2S1(=O)=O | -1 | -1 | 53* | 1 | 0 | 12%
C#CCOCCOCCOCCNc1nc(N2CCN(C(=O)CCCCCCCCCCNC(=O)[C@H](CCCCN)n3cc(C)nn3)CC2)nc(N2CCN(C(=O)CCCCCCCCCCNC(=O)[C@@H]([C@H](C)O)n3cc(C)nn3)CC2)n1 | 7 | 1 | 5 | . | 3 | .
Cc1cc(NCCCn2ccnc2)n2nc(-c3ccc(Cl)cc3)cc2n1 | 6 | 0 | 0 | 0 | -1 | .
S=C(Nc1ccc(Cl)cc1)Nc1cccc2cnccc12 | -3 | 1 | 26 | 1 | 6 | .
CN(C)S(=O)(=O)c1cccc(NC(=S)Nc2cccc3cnccc23)c1 | . | . | 56* | -1 | . | 8%
CC(=O)Nc1nc(-c2ccc3c(c2)OCO3)cs1 | -4 | 2 | 57* | 3 | 1 | 10%
CCc1ccccc1-n1nnc(-c2ccccc2)n1 | -4 | 1 | 15 | 0 | -1 | .
CCCNC(=O)CCCCn1c(=S)[nH]c2c([nH]c3ccc(OC)cc32)c1=O | 6 | -3 | -4 | -1 | 0 | .
Cc1ccc(S(=O)(=O)N2CCC(C(=O)N/N=C/c3cccn3C)CC2)cc1 | . | . | -4 | . | -2 | .
COc1ccc(-n2ccc(-c3nn(-c4cccc(C(F)(F)F)c4)ccc3=O)n2)cc1 | -2 | 1 | 51* | -1 | -1 | 6%
Cc1nc2c(c3c1[nH]c1ccccc13)C(=O)CC(C)(C)C2 | -3 | 6 | 85* | 0 | 10 | 10%
Cc1ccc(NC(=O)Cn2c(O)c(N=NC(N)=O)c3ccccc32)cc1 | -2 | -2 | 3 | 1 | -1 | .
c1csc(CNc2ncnc3ccc(-c4ccc5c(c4)OCCO5)cc23)c1 | . | . | 72* | . | 1 | 5%
NC(=O)c1cc2ccc(O)cc2oc1=Nc1ccccc1 | . | . | 58* | 4 | . | 8%
CN(C)/C=N/c1nc(-c2ccc3c(c2)OCO3)cs1 | 3 | 1 | 77* | 2 | 2 | 6%
CC(=O)c1cccc(NC(=O)Nc2cccs2)c1 | 1 | 4 | 53* | 1 | 0 | 10%
O=C(CSc1nc(-c2ccccc2F)nc2nc[nH]c12)Nc1c(Cl)cc(Cl)cc1Cl | -3 | -3 | . | 0 | -2 | .
COc1ccc(-c2nnn(CC(=O)N(CCCN3CCOCC3)C(C(=O)NC3CCCC3)c3ccco3)n2)cc1 (stereo not drawn) | -3 | 2 | -3 | 0 | -1 | .
Oc1ccc(/C=N/n2c(COc3ccccc3)n[nH]c2=S)c(O)c1 | -5 | 3 | 67* | -4 | 9 | 10%
CCCC(=O)NC(=S)c1c(C)n(C)n(-c2ccccc2)c1=O | -1 | 0 | -3 | 1 | 1 | .
COc1ccc2c(c1)CCc1cn3nc(C)cc3nc1-2 | 2 | 0 | 81* | 0 | 7 | 10%
CCN1CCN(Cc2ccc(NC(=O)c3cc(NC(=O)c4nccnc4N)cc(OC)c3)cc2C(F)(F)F)CC1 | -4 | 4 | 55* | 1 | 2 | 9%
O=C(CSc1ccsc1[N+](=O)[O-])N1CCN(c2ccccn2)CC1 | 0 | 2 | 0 | 0 | -2 | .
